# Screening data deposited in PubChem BioAssay by several laboratories.
# MKP-1 inh: MKP-1 phosphatase inhibitors, primary screen, biochemical, in vitro; 65,000 compounds, 0.15% hits; recombinant MKP-1, OMFP hydrolysis fluorescence; Dual specificity protein phosphatase 1 (Homo sapiens), P28562; AID 374, 2006; inhibition, %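 (compounds tested at a single concentration somewhere between 10 and 100 µM)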;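 active means inhibition above about 50%, limit read from the data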;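 further: 0% = DMSO max control wells and 100% = wells with enzyme stopped by NaOH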
# Hsp90 inh: tumor Hsp90 inhibitors, primary screen, cell lysate, fluorescence polarization, NCI-N417 lysate; inhibition, % at 30 µM; Cy3B-geldanamycin FP displacement; Heat shock protein HSP 90-alpha (Homo sapiens), P07900; 64,000 compounds, 0.35% hits;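 active means inhibition above 50%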;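 further: 0% = tracer plus lysate wells and 100% = tracer alone without lysate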
# MMP-13 inhibitor: human MMP13 inhibitors, primary screen, biochemical, FRET peptide cleavage | Collagenase 3 (Homo sapiens), P45452 | MMP-13 fTHP FRET cleavage, Mca fluorescence | inhibition, % at 4 µM | 65,000 compounds, 0.07% hits | AID 570, 2006;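 active means inhibition above the mean of compound-free control plate wells plus 3 SD, cut at about 14% in these data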;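 further: 0% = DMSO wells and 100% = wells with reference MMP-13 inhibitor after basal subtraction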
# M1 antagonist: antagonists of rat M1 muscarinic receptor | Muscarinic acetylcholine receptor M1 (Rattus norvegicus), P08482 | CHO-M1 cells, Fluo-4 calcium, ACh EC80 antagonist mode; stronger effect = lower value | B-score at 10 µM | 64,000 compounds, 3.4% hits | AID 628, 2007;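 active means calcium fluorescence response, raw or row-and-column corrected B-score, differing from the plate sample mean either way at a set confidence level, mostly lower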
# Cdc25B inh: inhibitors of Cdc25B phosphatase catalytic domain, primary screen, biochemical, OMFP fluorescence. M-phase inducer phosphatase 2 (Homo sapiens), P30305. recombinant Cdc25B, OMFP fluorescence Ex485/Em525. inhibition, %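 (compounds tested at 10 µM final in the well)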. 65,000 compounds, 0.1% hits. AID 368, 2006; in the data active means inhibition above about 50%
# Target sequence (P30305 whole entry, looked up, the tested form may be a part): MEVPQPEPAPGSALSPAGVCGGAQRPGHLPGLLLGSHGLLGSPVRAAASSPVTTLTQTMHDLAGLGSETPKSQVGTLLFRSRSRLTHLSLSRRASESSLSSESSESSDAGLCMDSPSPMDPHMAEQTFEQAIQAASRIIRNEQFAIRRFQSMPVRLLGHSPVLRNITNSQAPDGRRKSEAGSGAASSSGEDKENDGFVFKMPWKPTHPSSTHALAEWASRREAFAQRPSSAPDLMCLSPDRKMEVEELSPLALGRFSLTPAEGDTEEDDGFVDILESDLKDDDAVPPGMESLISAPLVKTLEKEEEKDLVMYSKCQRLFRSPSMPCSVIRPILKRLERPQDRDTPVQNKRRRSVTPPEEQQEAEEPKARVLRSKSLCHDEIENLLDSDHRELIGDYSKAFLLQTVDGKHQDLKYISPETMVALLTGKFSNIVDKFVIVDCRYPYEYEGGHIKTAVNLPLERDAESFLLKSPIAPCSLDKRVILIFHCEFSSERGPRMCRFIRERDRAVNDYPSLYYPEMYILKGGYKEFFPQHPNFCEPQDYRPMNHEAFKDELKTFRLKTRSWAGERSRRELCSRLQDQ
# M1 ag: M1 muscarinic receptor agonists, primary screen, CHO-M1 cells, Fluo-4 calcium, agonist mode | 64,000 compounds, 3% hits | Muscarinic acetylcholine receptor M1 | Fluo-4 calcium fluorescence; stronger effect = higher value | B-score at 10 µM | AID 626, 2007;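 active means fluorescence rise, raw or as B-score row- and column-corrected plate score, outside the 99.7% band of its plate's samples, either direction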
# M1 antag confirm: rat M1 muscarinic receptor antagonists, confirmation, CHO cells, Fluo-4 calcium, duplicate. shares compounds with M1 antagonist. ACh EC80 antagonism; stronger effect = lower value. calcium response (max-min fluorescence) at 10 µM. 1,700 compounds, 43% hits. AID 677, 2007;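 active means calcium response below the same-plate mean of wells given acetylcholine alone at its 80%-effect dose, minus 3 SD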;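 further: raw fluorescence intensity difference in arbitrary instrument units and not normalized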
# mGluR4 antag: human mGluR4 response to M1 antagonist hits, M1 allosteric modulator project, cell-based, antagonist mode, secondary assay 1 | shares compounds with M1 antagonist | CHO-mGluR4 calcium flux, Fluo-4 fluorescence, glutamate EC80; stronger effect = lower value | fluorescence response (max-min) at 10 µM | 1,700 compounds, 0.9% hits;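 active means fluorescence response below the plate's average for near-maximal glutamate wells, less 3 SD of those wells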;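 further: raw unnormalized fluorescence span taken in the window right after glutamate addition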
# An asterisk follows results filed as active; . = no result shown. In the library only some 6.1% were active in any assay of this set; here they are far more common.
SMILES,MKP-1 inh,Hsp90 inh,MMP-13 inhibitor,M1 antagonist,Cdc25B inh,M1 ag,M1 antag confirm,mGluR4 antag
COc1ccccc1NC(=O)CCC(=O)Nc1nnc(C(F)(F)F)s1,-26,-2,5,1.1,6,1.2,.,.
O=C(O)c1cccc(Cn2cc(Br)cn2)c1,-13,-1,7,-0.86,-11,-0.72,.,.
COc1ccc(C2(O)CCN(CCCCOc3ccccc3)CC2)cc1,-6,-1,2,-2.6*,-19,-0.46,477*,242
CCCCOC(=O)NS(=O)(=O)c1sc(CC(C)C)cc1-c1ccc(Cn2c(CC)nc3c(C)cc(C)nc32)cc1,.,-2,.,.,.,.,.,.
Cc1onc(-c2ccccc2Cl)c1C(=O)Nc1ccc(-n2nncc2-c2ccco2)cc1,35,-7,-2,-1.9*,-7,-0.21,379*,208
O=C(COc1ccc2ccccc2c1CN1CCOCC1)N1CCc2ccccc21,-2,1,-1,-2.1*,-2,-0.013,336*,226
CCCCn1nnnc1NCc1ccc(N2CCCC2)cc1,-3,-6,-1,-3.7*,-1,-0.82,544,240
COc1ccccc1-n1c(SCC(=O)NC2CCCCC2)nc2c(c1=O)SCC2,-2,-4,3,0.48,-8,0.016,.,.
Cc1cnc(-c2nnc(N(C)C(=O)c3cnccn3)s2)cn1,29,-6,0,0.0019,-6,-0.24,.,.
O=C(CSc1ncnc2nc[nH]c12)NCCc1ccccc1,1,-2,4,0.079,1,-0.52,.,.
COc1ccc(NC(=O)c2c(F)c(F)c(F)c(F)c2F)cc1Cl,-7,-2,-5,0.31,-3,-0.19,.,.
CC(Sc1nc(N(C)C)nc(N2CCOCC2)n1)C(=O)Nc1ccccc1 (configuration not stated),1,-1,4,0.14,-11,-0.24,.,.
Cc1ccc(S(=O)(=O)N2CCN(C(=O)CSc3nnc(-c4ccco4)o3)CC2)cc1,-1,-1,0,-3*,3,-0.6,511,193
COC(=O)c1ccsc1NC(=O)CN1C(=O)CCC1=O,-3,1,-6,-0.3,-3,-0.68,.,.
CC(=O)Nc1ccc(S(=O)(=O)N2CCN(c3nc(NC4CCCC4)c4ccccc4n3)CC2)cc1,18,-3,-58,-2.8*,2,0.17,514*,239
CCN(CC)C(=O)C1CCCN(Cc2ccc(F)c(F)c2)C1 (configuration not stated),2,-4,4,-4.1*,-7,0.83,649,256
CCCOC(=O)C1=C(C)NC2=C(C(=O)CCC2)C1c1ccc(N(C)C)cc1 (configuration not stated),15,1,-4,-8.2*,0,-1.5,248*,253
Cc1cccn2c(=O)c3cc(C(=O)NC4CCCCC4)c(=N)n(CCN4CCOCC4)c3nc12,-5,-1,3,-2.4*,6,1.4,461,199
CCOC(=O)c1c(C)oc(/N=C/c2ccccc2O)c1C#N,15,3,-1,0.63,9,0.13,.,.
CC(=O)N1CCN(Cc2ccc(Br)s2)CC1,-2,-1,-1,-0.1,-3,0.57,.,.
c1coc(Cn2c(SCc3nc4ccccc4[nH]3)nnc2-c2cccs2)c1,-3,.,4,-2.3*,0,0.16,659,226
Cn1nnnc1P(=O)(c1ccccc1)c1ccccc1,-3,.,3,0.33,-15,-0.028,.,.
